Measurements: PubChem BioAssay (NCATS)
Results filed as inconclusive are left out. A call without a number means that no potency is given here. Calls of active or inactive are those of the source. Unless noted, calls come from the whole dose curve; as a rule, active = well fitted curve in the direction sought with a large enough effect; inconclusive = small, poorly fitted or top-dose-only effect, or another doubt; inactive = no such curve, though single readings can be large; an effect the other way counts as inactive or inconclusive. Non-standard residues stand in square brackets, D forms with d. Residues, ends and D or L forms follow the SMILES beside them. *: point of attachment. Sta = CC(C)C[C@H](N)[C@@H](O)CC(=O)O; Isovaleryl = CC(C)CC(=O)*

What was measured:
[1] = High-throughput drug toxicity screening in the BPDCN cell line Cal-1 (AID 1224825; call rule not given here); conditions: Cal-1 BPDCN cell viability, qHTS; at 45.8 µM (top of the series) unless noted
Method in brief: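 Exponentially growing Cal-1 cells, 500 per well in phenol red-free RPMI with 10% FBS, were exposed to compounds for 48 h at 37 °C, 5% CO2. Viability was read by CellTiter-Glo luminescence and normalised to DMSO (100%) and 9.2 uM bortezomib (0%).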

[2] = qHTS assay for measurement of the activity of small molecule inhibitors on Zika virus induced Caspase-3 activity in human iPSC derived neural progenitor cells (hNPCs) (AID 1224857); note: nearly all actives have a fitted effect of over 65% in size; note: potency is the fitted concentration of half-maximal effect
Method in brief: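 Cells were plated at 350 per well and grown 16 to 20 hours. Compound pretreatment lasted one hour, after which ZIKV (2 FFU/cell) was added for 6 hours. Percent inhibition was normalized between uninfected and infected controls.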

[3] = qHTS assay for measurement of the activity of small molecule inhibitors on Zika virus induced Caspase-3 activity in human astrocytoma cells (AID 1224859)
Method in brief: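 Percent inhibition of virus-induced caspase-3/7 signal is calculated against uninfected and ZIKV-infected control cells. Cells are SNB-19, infected at 2 FFU/cell for 6 h after 1 h compound exposure.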

[4] = qHTS Screen of the MIPE 4.0 Collection Against Ewings Sarcoma (RDES) (AID 1259252); note: nearly all actives have a fitted effect of over 35% in size; note: potency is the fitted concentration of half-maximal effect
Method in brief: (§1)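 Compound titrations go onto adherent log-phase cells 4 h after seeding, incubate 48 h at 37C, then CellTiter-Glo luminescence reports viability relative to DMSO and cell-free controls.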

[5] = qHTS Screen of the MIPE 4.0 Collection Against Ewings Sarcoma (TC71) (AID 1259253); note: nearly all actives have a fitted effect of over 40% in size; note: potency is the fitted concentration of half-maximal effect
Method in brief: as §1

[6] = qHTS Screen of the MIPE 4.0 Collection Against Ewings Sarcoma (EW8) (AID 1259255); note: nearly all actives have a fitted effect of over 35% in size; note: potency is the fitted concentration of half-maximal effect
Method in brief: as §1

[7] = qHTS assay to identify small molecule inhibitors of chordoma cells - UCH-2 (AID 1259356); note: potency is the fitted concentration of half-maximal effect
[8] = qHTS assay to identify small molecule inhibitors of chordoma cells - UCH-1 (AID 1259355); note: nearly all actives have a fitted effect of over 55% in size
Method in brief: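 Luminescent ATP read-out (CellTiter-Glo, 30min at room temperature) measured viability of UCH-1 cells exposed for 48hr to test drugs at 15 concentrations, co-dosed with a five-agent combination of auranofin, camptothecin, doxorubicin, rubitecan and topotecan.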

[9] = qHTS Screen of the MIPE 4.0 Collection Against Ewings Sarcoma (TC32) (AID 1259256); note: nearly all actives have a fitted effect of over 45% in size; note: potency is the fitted concentration of half-maximal effect
Method in brief: as §1

[10] = Identifying Small Molecule Inhibitors of Pancreatic Cancer Stem Cells (A2780, Spheroid) (AID 1259357); conditions: Potency: A2780 spheroid viability;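 note: spheroids pre-formed over 14 days in stem cell medium on hydrogel; potency is the fitted concentration of half-maximal effect; compound exposure lasted 48 h before the ATP luminescence read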
Method in brief: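 After a 4 h attachment period, compounds were pinned into wells and cultures held 48 h under standard incubator conditions. Viability was then measured as CellTiter-Glo luminescence following 10 min at room temperature.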

SMILES | viability (% of control) [1] | Potency [2] | Potency [3] | Potency [4] | Potency [5] | Potency [6] | Potency [7] | Potency [8] | Potency [9] | Potency [10]
Cc1cc2c(s1)Nc1ccccc1N=C2N1CCN(C)CC1 | 115% | inactive | inactive | inactive | inactive | inactive | inactive |  |  | 
O=P(O)(O)C(O)(Cn1ccnc1)P(=O)(O)O | 108% [at 23.2 µM] | inactive | inactive | inactive | inactive | inactive | inactive | inactive |  | 
O=C(CS(=O)Cc1ccco1)NCC=CCOc1cc(CN2CCCCC2)ccn1 (stereo unspecified) | 112% | inactive | inactive | inactive | inactive | inactive | inactive | inactive | inactive | 
C[Se]CCC(N)C(=O)O (stereo unspecified) | 109% [at 92.2 µM] | inactive | inactive | inactive | inactive | inactive | inactive | inactive | inactive | 
COc1cc(OC)c(C(=O)CCCN2CCCC2)c(OC)c1 | 101% | inactive | inactive | inactive | inactive | inactive | inactive |  | inactive | 
O=C(O)c1cccnc1Nc1cccc(C(F)(F)F)c1 | 88.7% | inactive | inactive | inactive | inactive | inactive | inactive | inactive | inactive | 
Clc1ccc(C(Cn2ccnc2)OCc2ccc(Sc3ccccc3)cc2)c(Cl)c1 (stereo unspecified) | 100% | inactive | inactive |  |  |  |  |  |  | 
CC(C)(S)[C@@H](N)C(=O)O | 106% | inactive | inactive | inactive | inactive | inactive | inactive |  | inactive | 
CCN(CC)CCOc1ccc(Nc2ncc3cc(-c4c(Cl)cccc4Cl)c(=O)n(C)c3n2)cc1 | 2.59% | inactive | inactive | 1.87 µM (active) | 3.32 µM (active) | 0.235 µM (active) |  |  | 2.64 µM (active) | 13.2 µM (active)
CCOc1cc(CC(=O)N[C@@H](CC(C)C)c2ccccc2N2CCCCC2)ccc1C(=O)O | 27.5% | inactive | inactive | inactive | inactive | inactive | inactive | inactive | inactive | 
CC1(C)C(=O)N(CCN2CCC(C(=O)c3ccc(F)cc3)CC2)c2ccccc21 | 85.6% | inactive | inactive | inactive | inactive | inactive |  |  |  | 
CNC[C@@H](O)[C@@H](O)[C@H](O)[C@H](O)CO | 115% | inactive | inactive | inactive | inactive | inactive | inactive | inactive |  | 
Nc1ccn([C@@H]2O[C@H](CO)[C@@H](O)C2O)c(=O)n1 (stereo partly specified) | 92.2% | inactive | inactive | inactive | inactive | inactive | inactive |  | inactive | 
NC(=NCc1ccccc1)NC(=O)c1nc(Cl)c(N)nc1N | 133% | inactive | inactive | 16.6 µM (active) |  |  |  |  |  | 
COCCCN1CCC(NC(=O)c2cc(Cl)c(N)c3c2OCC3)CC1 | 76.6% | inactive | inactive |  |  |  |  |  |  | 
O=C(O)c1cc(=O)c2c(OCC(O)COc3cccc4oc(C(=O)O)cc(=O)c34)cccc2o1 | 115% | inactive | inactive | inactive | inactive | inactive | inactive | inactive | inactive | 
C[C@@H](N)C1CCC(C(=O)Nc2ccncc2)CC1 (stereo partly specified) | 79.9% | inactive | inactive | 18.7 µM (active) | inactive | inactive |  |  |  | 
c1cnc2cc3c(cc2n1)C1CNCC3C1 | 97.2% | inactive | inactive | inactive | inactive | inactive |  |  |  | 
O=c1cc(N2CCOCC2)oc2c(-c3ccccc3)cccc12 | 36.2% | inactive | inactive | 13.2 µM (active) | 18.7 µM (active) | 18.7 µM (active) |  |  |  | 
CC(C)[N+]1(C)[C@@H]2CC[C@H]1CC(OC(=O)C(CO)c1ccccc1)C2 (stereo partly specified) | 31.8% | inactive | inactive | inactive | inactive | inactive | inactive | inactive |  | 
Oc1ccc(-c2nc(-c3ccc(F)cc3)c(-c3ccncc3)[nH]2)cc1 | 54.8% | inactive | inactive |  |  |  |  |  |  | 
CCCCc1ccc2nc(NC(=O)OC)[nH]c2c1 | 13.4% | inactive | inactive | 0.0105 µM (active) | 0.0187 µM (active) | 0.0093 µM (active) | inactive |  | inactive | 
COc1cc(C(C)=O)ccc1OCCCN1CCC(c2noc3cc(F)ccc23)CC1 | 52.5% | inactive | inactive |  |  |  |  |  |  | 
COc1ccc2cc([C@H](C)C(=O)O)ccc2c1 | 135% | inactive | inactive | inactive | inactive | inactive | inactive | inactive | inactive | 
Nc1nc(N)c(N=O)c(OCC2CCCCC2)n1 | 15.6% | inactive | inactive | 14.8 µM (active) | 16.6 µM (active) | 18.7 µM (active) |  |  |  | 

SMILES | viability (% of control) [1] | Potency [2] | Potency [3] | Potency [4] | Potency [5] | Potency [6] | Potency [7] | Potency [8] | Potency [9] | Potency [10]
CCCCC(CC)COC(=O)C(C#N)=C(c1ccccc1)c1ccccc1 (stereo unspecified) | 112% | inactive | inactive | inactive | inactive | inactive | inactive |  |  | 
O=Nc1c(-c2c(O)[nH]c3cc(Br)ccc23)[nH]c2ccccc12 | 1.62% | inactive | inactive | 3.32 µM (active) | 7.43 µM (active) | 4.18 µM (active) |  |  | 4.18 µM (active) | 
Cc1cc(Cl)ccc1OCCCC(=O)NO | 3.6% | inactive | inactive | 0.743 µM (active) | 9.35 µM (active) | 1.05 µM (active) |  |  | 11.8 µM (active) | 
Cc1ccc(C(=O)c2cc(O)c(O)c([N+](=O)[O-])c2)cc1 | 73.3% | inactive | inactive |  |  |  |  |  |  | 
CC1=C(C(=O)O)N2C(=O)[C@@H](NC(=O)[C@H](N)C3=CCC=CC3)[C@H]2SC1 | 99.4% | inactive | inactive | inactive | inactive | inactive |  |  | inactive | 
CC(C)CC(=O)N[C@H](C(=O)N[C@H](C(=O)N[C@@H](CC(C)C)[C@@H](O)CC(=O)N[C@@H](C)C(=O)N[C@@H](CC(C)C)[C@@H](O)CC(=O)O)C(C)C)C(C)C (Isovaleryl-VV[Sta]A[Sta]-OH) | 39.4% | inactive | inactive | inactive | inactive | inactive | inactive |  |  | 
CC1=C(C)C(=O)C(C(CCCCCC(=O)O)c2ccccc2)=C(C)C1=O (stereo unspecified) | 115% | inactive | inactive | inactive | inactive | inactive | inactive |  | inactive | 
CN(C)c1ccc2nc3ccc(=[N+](C)C)cc-3sc2c1 | 8.34% | inactive | inactive | 2.35 µM (active) | 3.72 µM (active) | 4.69 µM (active) | 14.6 µM (active) |  | 9.35 µM (active) | 
CCCCCCCCCCCCCCCCCCCCCCO | 105% | inactive | inactive | inactive | inactive | inactive | inactive | inactive | inactive | 
Nc1ncn([C@H]2C[C@H](O)[C@@H](CO)O2)c(=O)n1 | 47.1% | inactive | inactive | 0.418 µM (active) | 2.35 µM (active) |  | inactive |  |  | 
CN(C)CCc1c[nH]c2ccc(Cn3cncn3)cc12 | 54.2% | inactive | inactive | inactive | inactive | inactive | inactive |  | inactive | 
O=C(OC1C[C@H]2CC[C@@H](C1)[N+]21CCCC1)C(O)(c1ccccc1)c1ccccc1 (stereo partly specified) | 99.2% | inactive | inactive | inactive | inactive | inactive | inactive | inactive | inactive | 
COc1cc2c(cc1OC)C1CC(=O)C(CC(C)C)CN1CC2 (stereo unspecified) | 100% | inactive | inactive | inactive |  | inactive |  |  |  | 
NCCCCNCCCN | 3.12% | inactive | inactive | inactive | inactive |  |  |  |  | 
COc1ccc(C2(C#N)CCC(C(=O)O)CC2)cc1OC1CCCC1 (stereo unspecified) | 87.2% | inactive | inactive | inactive |  | inactive | inactive |  | inactive | 
Cc1nccn1CC1CCc2c(c3ccccc3n2C)C1=O (stereo unspecified) | 92.7% | inactive | inactive |  | 16.6 µM (active) | inactive |  |  |  | 
N[C@@H](Cc1cc(I)c(Oc2cc(I)c(O)c(I)c2)c(I)c1)C(=O)O | 123% | inactive | inactive | inactive |  | inactive | inactive |  | 3.72 µM (active) | 
O=c1c(O)c(-c2ccc(O)cc2O)oc2cc(O)cc(O)c12 | 84.9% | inactive | inactive | inactive |  |  |  |  | inactive | 
CCN(CC)C(=S)SSC(=S)N(CC)CC | 3.25% | 10 µM (active) | inactive | 0.118 µM (active) |  | 0.0187 µM (active) | inactive | inactive |  | 
NS(=O)(=O)c1cc(C(=O)O)c(NCc2ccco2)cc1Cl | 108% | inactive | inactive | inactive |  | inactive | inactive |  | inactive | 
O=C(CCc1ccc(O)cc1)c1c(O)cc(O)cc1O | 41.1% | inactive | inactive | 0.166 µM (active) |  | 5.9 µM (active) |  |  |  | 
CC(=O)N1CCN(c2ccc(OC[C@H]3CO[C@](Cn4ccnc4)(c4ccc(Cl)cc4Cl)O3)cc2)CC1 | 22.2% | inactive | inactive | 16.6 µM (active) |  |  | inactive | inactive |  | 
CS(=O)(=O)OCCCCOS(C)(=O)=O | 62.5% | inactive | inactive | inactive |  | inactive | inactive | inactive |  | 
Nc1cccc2c1CN(C1CCC(=O)NC1=O)C2=O (stereo unspecified) | 101% [at 92.2 µM] | inactive | inactive | inactive |  | inactive | inactive | inactive | inactive | 
